Test results from PubChem BioAssay (NCATS).
“And” between values parts separate entries of the source, which are not always exact repeats. Equal values may be shown once. Results filed as inconclusive are left out. The source made the active and inactive calls. Unless noted, the call rests on the fitted dose curve.

What was measured:
[1] = qHTS Assay for Lipid Storage Modulators (AID 1519); details: Drosophila S3 cells, BODIPY lipid droplet/cell ratio, laser cytometry, cells loaded with oleic acid; on activity change, negative = inhibition: on the % scale 0 is the no-effect control and ±100 the full control effect
How it was run: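 Cells seeded at 5,000 per well were treated with compounds over a concentration series and loaded with oleic acid (400 uM, as added). Lipid droplet fluorescence (488 nm excitation, 500-530 nm channel) was read by laser-scanning cytometry and normalized to 20 uM Triacsin C.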

[2] = qHTS Assay for Identification of Small Molecule Inducers of Hypoxia Response (AID 2120; active means well fitted curve in the direction sought with a large enough effect in the signal ratio, with a control signal flat, not every such curve was filed as active; the % refers to the signal ratio; further: 0% is about no effect); details: hypoxia response reporter cells, beta-lactamase ratio readout; series mostly up to 104 µM
How it was run: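 Cell-based qHTS for reporter induction: hypoxia response element controlled beta-lactamase in ME-180 cells. Compounds incubated 17 h at 37 degrees C; activity from blue/green (460/530 nm) ratio, inducers ranked by AC50.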

[3] = molecular target: alpha-glucosidase (Oryza sativa, rice) (UniProt Q653V4); assay: Counterscreen for Glucocerebrosidase Inhibitors: qHTS Assay for Rice alpha-Glucosidase at pH 5.0 (AID 997; active means well fitted curve in the direction sought with a large enough effect;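 further: 0% = full activity with enzyme and -100% = basal without enzyme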); details: rice alpha-glucosidase enzyme activity; series mostly up to 76.9 µM
How it was run: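 Endpoint fluorogenic assay at pH 5.0: compounds (0.7 nM to 77 uM) titrated against 4 nM rice enzyme and 400 uM 4-MU-alpha-glucoside for 20 min at room temperature; NaOH/glycine stop, read ex 365/em 440 nm, Hill-fitted AC50.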

[4] = measured here: cell count channel max response
[5] = measured here: lipid channel max response

In the case of `CC(=O)Nc1ccccc1`, the activity change, negative = inhibition ([1]; at 57.5 µM (top of the series)) is reported as 8.44% (inactive), the max response [1, 4] is reported as 6.17% and the max response [1, 5] is reported as 17.6%. For the same compound, the outcome [2] was “inactive”.

For `NCc1ccc(S(N)(=O)=O)cc1`, the activity change, negative = inhibition ([1]; at 25.7 µM (top of the series)) was -2.86% (inactive), the activity change, negative = inhibition ([1]; at 57.5 µM (top of the series)) was 9.84% (inactive) and the max response [1, 4] was -7.52% and 18.9%. The max response [1, 5] was -8.55% and 31.3%.

With `O=C1c2cccc(O)c2C(=O)c2c(O)cccc21` the activity change, negative = inhibition ([1]; at 57.5 µM (top of the series)) was -5.01% (inactive), the max response [1, 4] was 2.23% and the max response [1, 5] was -1.3%. For the same compound, the outcome [2] was “inactive”.

With `NC(N)=NCCN1CCCCCCC1` the activity change, negative = inhibition ([1]; at 25.7 µM (top of the series)) was -2.42% (inactive), the activity change, negative = inhibition ([1]; at 57.5 µM (top of the series)) was 6.2% (inactive) and the max response [1, 4] was 3.46% and 15.5%. The max response [1, 5] was 0.449% and 29.6%.

With `FC(F)(F)C(Cl)Br` (stereo not drawn) the outcome [2] was “inactive”.

With `NC(=O)CC[C@@H](N)C(=O)O` the outcome [3] was “inactive”.

With `CCCC(O)C(CC)CO` (stereo not drawn) the outcome [2] was “inactive”.

In the case of `O=C(c1ccccc1)C(O)c1ccccc1` (stereo not drawn), the outcome [2] is reported as “inactive”.

For `O=C1C(c2[nH]c3ccccc3c2O)=Nc2ccccc21`, the outcome [2] was “inactive”.

With `CCS(=O)(=O)CCn1c([N+](=O)[O-])cnc1C` the activity change, negative = inhibition ([1]; at 25.7 µM (top of the series)) was -0.644% (inactive), the activity change, negative = inhibition ([1]; at 57.5 µM (top of the series)) was 8.24% (inactive) and the max response [1, 4] was -6.2% and 14.4%. The max response [1, 5] was -8.29% and 29%.

In the case of `C=CCNC(N)=S`, the outcome [2] is reported as “inactive”.

In the case of `CC(=O)Nc1ccc(C(=O)O)cc1`, the outcome [2] is reported as “inactive”.

In the case of `NS(=O)(=O)c1cc2c(cc1C(F)(F)F)NCNS2(=O)=O`, the activity change, negative = inhibition ([1]; at 25.7 µM (top of the series)) is reported as -1.44% (inactive), the activity change, negative = inhibition ([1]; at 57.5 µM (top of the series)) is reported as 2.96% (inactive) and the max response [1, 4] is reported as -0.735% and 18.6%. The max response [1, 5] was -2.63% and 23.7%.

In the case of `Cc1cccc(Nc2ccccc2C(=O)O)c1C`, the activity change, negative = inhibition ([1]; at 25.7 µM (top of the series)) is reported as -1.13% (inactive), the activity change, negative = inhibition ([1]; at 57.5 µM (top of the series)) is reported as 13.8% (inactive) and the max response [1, 4] is reported as -7.11% and 0.438%. The max response [1, 5] was -8.71% and 19.7%.

In the case of `CCCCCC(N)=O`, the outcome [2] is reported as “inactive”.

For `Cc1c(NC(C)C)c(=O)n(-c2ccccc2)n1C`, the activity change, negative = inhibition ([1]; at 25.7 µM (top of the series)) was 1.53% (inactive), the activity change, negative = inhibition ([1]; at 57.5 µM (top of the series)) was 9.46% (inactive) and the max response [1, 4] was 12.2% and 13.2%. The max response [1, 5] was 14.1% and 25.6%.

With `Cc1cc(=O)[nH]c(=S)[nH]1` the outcome [2] was “inactive”.

With `COc1ccc(O)cc1` the outcome [2] was “inactive”.

In the case of `CC(=O)OCC(COC(C)=O)OC(C)=O`, the outcome [2] is reported as “inactive”.

With `CCCCCCCC(=O)OCC(COC(=O)CCCCCCC)OC(=O)CCCCCCC` the outcome [2] was “inactive”.

With `CCCCC1(COC(=O)CCC(=O)O)C(=O)N(c2ccccc2)N(c2ccccc2)C1=O` the activity change, negative = inhibition ([1]; at 25.7 µM (top of the series)) was -3.4% (inactive), the activity change, negative = inhibition ([1]; at 57.5 µM (top of the series)) was 5.77% (inactive) and the max response [1, 4] was -9.42% and 23.5%. For the same compound, the max response [1, 5] was -12.6% and 36.6%.
